Screens from PubChem BioAssay.
Rab9 prom act – qHTS Assay for Rab9 Promoter Activators; Huh7 Rab9 promoter-luciferase reporter, luminescence, 24 h; Potency, µM (series often up to 9.22 µM), for the others: top-dose activation, negative = inhibition, hits mostly activators; hit rate 2.8% among 320,000; further: % of control where 0% means no effect; nearly all actives have a fitted effect of over 60% in size
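Using Huh7 cells stably transfected with Rab9 promoter–luciferase, compounds were incubated 24 h at 37 °C, 5% CO2; luciferase luminescence was read 10 min after reagent addition.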
NPC1 promoter act – qHTS Assay for NPC1 Promoter Activators; Huh7 NPC1 promoter luciferase reporter, 24 h; Potency, µM (doses to about 9.22 µM), for inactives: at the highest dose activation, actives largely listed as activators; hit rate 2.4% among 320,000; further: % of control where 0% means no effect; nearly all actives have a fitted effect of over 60% in size
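Readout is luciferase luminescence, reflecting NPC1 promoter activation in stably transfected Huh7 cells after 24 h compound exposure at 37 °C in reduced-serum medium with 10% FBS.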
ELG1 genotox – qHTS screen for small molecules that induce genotoxicity in human embryonic kidney (HEK293T) cells expressing luciferase-tagged ELG1 | HEK293T ELG1-luciferase reporter, luminescence, 16 h | Potency, µM (highest dose often 46 µM), for the others: top-dose activity change, positive = activation, hits mostly activators | AID 504466, 2011 | hit rate 1.3% among 330,000; further: % of control where 0% means no effect; nearly all actives have a fitted effect of over 60% in size
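DMSO vehicle served as control against compound-treated ELG1-luciferase HEK293T cells; exposure lasted 16 hr at 37 °C and 5% CO2, followed by ONE-Glo luminescence detection after 30 min.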
FLuc counter – qHTS profiling assay for firefly luciferase inhibitor/activator using purifed enzyme and Km concentrations of substrates (counterscreen for miR-21 project); purified FLuc, Km substrates, luminescence inhibition; Potency, µM (titrated, usually from 57.5 µM), without a hit: at the top dose activity change, negative = inhibition, usual class: inhibitors; hit rate 6.9% among 360,000; Luciferin 4-monooxygenase (Photinus pyralis), P08659; AID 588342, 2011;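 further: plate controls were vehicle for no effect and reference inhibitor for full effect; nearly all actives have a fitted effect of over 55% in size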
Target sequence (P08659 whole entry, looked up): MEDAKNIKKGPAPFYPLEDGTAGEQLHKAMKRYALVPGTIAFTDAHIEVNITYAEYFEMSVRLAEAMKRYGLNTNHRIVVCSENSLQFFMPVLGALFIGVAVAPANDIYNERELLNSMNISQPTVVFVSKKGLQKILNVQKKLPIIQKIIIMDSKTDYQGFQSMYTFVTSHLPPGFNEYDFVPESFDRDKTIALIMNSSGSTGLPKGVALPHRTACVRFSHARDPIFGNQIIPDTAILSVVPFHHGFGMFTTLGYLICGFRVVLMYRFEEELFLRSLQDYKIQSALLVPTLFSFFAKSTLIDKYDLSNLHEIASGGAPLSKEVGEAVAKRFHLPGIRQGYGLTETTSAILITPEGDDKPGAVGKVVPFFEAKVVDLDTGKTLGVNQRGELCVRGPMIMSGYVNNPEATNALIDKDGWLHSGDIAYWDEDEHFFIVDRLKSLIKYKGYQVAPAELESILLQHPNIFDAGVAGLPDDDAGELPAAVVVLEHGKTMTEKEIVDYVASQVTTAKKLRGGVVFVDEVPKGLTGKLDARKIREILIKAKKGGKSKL
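Purified P. pyralis luciferase, 10 nM final, with Km-level 10 uM D-luciferin and 10 uM ATP in 50 mM Tris acetate pH 7.5, 10 mM Mg acetate, 0.01% Tween-20, 0.05% BSA; 6-point qHTS titration about 60 µM downward; luminescence read.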
SMN2 splice up – qHTS Assay for Enhancers of SMN2 Splice Variant Expression | HEK293 SMN2-luciferase splicing reporter, luminescence, 30-36 h | AID 1458, 2008 | hit rate 2.8% among 210,000 | Potency, µM (titrated, usually from 46.1 µM), for inactives: top-dose activity change, positive = activation, hits mostly activators; further: % of control where 0% means no effect; nearly all actives have a fitted effect of over 55% in size
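qHTS luciferase splicing reporter: luminescence rises when SMN2 exon 7 is included in transfected HEK293 cells. Compound exposure lasted 30-36 h at 37C, with 4.5 mM final sodium butyrate as control, followed by a ONE-Glo read.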
Starred values were filed as active, the others as inactive; ? = inconclusive; . = not tested or not shown; [ ] = dose if it differs, or a comment. Rows were chosen to be rich in hits. Some 7.4% of all compounds tested hit in one or more screens of this group. The call rests on the fitted dose curve; in most records, active means well fitted curve in the direction sought with a large enough effect; inconclusive means small, poorly fitted or top-dose-only effect, or another doubt; inactive means no such curve, though single readings can be large; an effect the other way counts as inactive or inconclusive. Potency means the concentration at half of the fitted maximal effect.

SMILES | Rab9 prom act | NPC1 promoter act | ELG1 genotox | FLuc counter | SMN2 splice up
O=C(N/N=C1\C(=O)c2cccc3cccc1c23)c1ccc(O)cc1 | 21% | 0% | 3% | 2.1µM* | 23%
O=C(NCCc1ccccn1)c1ccc(OC(F)F)cc1 | 0.79µM* | 1.4µM* | ? | 11µM* | 11µM*
CCC(CC)NC(=O)COc1ccc(OC)cc1C=O | -34% | -7% | 0% | 3% | 25%
COc1ccc(OC)c(Nc2cc(C)nc3ccccc23)c1 | -1% | -1% | -9% | 5% | -15%
Cc1occc1C(=O)Nc1nnc(-c2cccs2)s1 | 3.2µM* | ? | ? | ? | 3.5µM*
O=C(O)[C@@H]1[C@H](C(=O)O)[C@H]2C(=O)C=C[C@H]1N2Cc1ccccc1 | . | . | . | . | -12%[9.22 µM]
Cc1noc(C)c1C(=O)Nc1ccc(N(C)C)cc1 | 4% | 6% | 16% | 1% | .
O=C(CSc1nc2ccsc2c(=O)n1-c1ccc(Br)cc1)NCc1ccc(Cl)cc1 | . | . | . | 6% | .
O=S1(=O)N=C(c2ccccc2)C=C(c2ccccc2)N1 | . | . | 4% | . | .
COc1ccc(-c2coc3cc(O)ccc3c2=O)c(OC)c1 | . | . | . | . | -1%
Cc1cccc(N2CCN(CCCNC(=O)c3ccc(NC(=O)C4=CSCCO4)cc3)CC2C)c1 (stereo not drawn) | 0% | -1% | -10% | -3% | .
Clc1ccc(C2Nc3cccc4cccc(c34)N2)cc1 | 17% | 22% | -8% | 19µM* | .
CCCOc1ccc(/C=N/NC(=O)CSc2ccccn2)cc1OC | ? | 2% | 13% | 11µM* | .
COc1ccccc1OCc1cc(C(=O)N2CCN(C)C(c3ccccc3)C2)no1 (stereo not drawn) | 2µM* | 4µM* | ? | 9.5µM* | .
CCOC(=O)c1sc2nc(C)cc(C)c2c1NC(=O)c1ccco1 | 1% | -4% | 0% | -1% | 3%
Nc1nc(SCn2nnc3ccccc3c2=O)n[nH]1 | -4% | 3% | 4% | 4% | 9%
Cn1c(-c2ccc(Br)o2)nc2cc(Br)ccc21 | 1.1µM* | 1.4µM* | ? | 1.9µM* | 14µM*
COc1cccc(C(=O)NCC(=O)N/N=C/c2ccc3c(c2)OCO3)c1 | 1% | 3% | 6% | 24µM* | .
COC(=O)C1(C)Cc2cc(OC(C)=O)c(OC(C)=O)cc2N1 (stereo not drawn) | -7% | -7% | 12% | -2% | .
Cc1ccc2c(c1)sc1nc(-c3cc4ccccc4oc3=O)cn12 | . | . | . | 0.43µM* | -12%
CN(c1cccc(Cl)c1)S(=O)(=O)c1cccc(C(=O)Nc2nc3ccccc3[nH]2)c1 | -4% | 1% | -15% | -17% | -96%
CSC(=[SH+])N=N/C(=C1/C=CC=CN1)c1ccccn1.[Cu][Br] | . | . | . | . | -54%[9.22 µM]
Cc1c(C(=O)NC2CCOC2)oc2c(F)cccc12 (stereo not drawn) | 2.5µM* | 2.2µM* | 18%[9.26 µM] | 11µM* | .
O=C(O)c1cccc(NC(=O)c2cc3cc(Br)cc(Br)c3oc2=O)c1 | . | . | . | 12µM* | -4%
CCOc1cc(/C=C(/C#N)c2ccc(F)cc2)ccc1OCc1ccc(C(=O)O)o1 | 2% | 3% | 1% | 13µM* | 10%
O=c1ccc(-c2ccc(S(=O)(=O)N3CCN(c4cccc(Cl)c4)CC3)o2)n[nH]1 | 2% | -3% | 6% | -3% | .
O=C(CCSc1ccccn1)Nc1ccc(Br)cc1 | 3.5µM* | ? | ? | 12µM* | 14µM*
CCn1cc(C2=NOC(C(=O)Nc3ccc4c(c3)OCO4)C2)c(C)n1 (stereo not drawn) | 0% | -2% | -5% | -11% | -33%
COc1ccc(C)cc1NC(=O)NCCn1nnc2cc(S(=O)(=O)N(C)C)ccc21 | . | . | . | -7% | .
